Screens (PubChem BioAssay)
Pf growth 96h = P. falciparum growth inhibition at 96 hours | P. falciparum luciferase reporter growth, 96 h | Potency, µM (highest dose often 28.7 µM), actives largely listed as inhibitors | hit rate 6.9% among 320,000 | AID 504834
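Compounds incubated with erythrocytes infected by luciferase-expressing P. falciparum (2% hematocrit, 0.05% parasitemia final) for 96 hours, 37 C in 5% CO2. Growth inhibition scored as decreased luciferase luminescence.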
HCMV antiviral = human cytomegalovirus inhibition; HFF cells, HCMV-luciferase reporter, 72 h; active compounds read low; activity change, negative = inhibition, % at 57.5 µM; hit rate 4.5% among 410,000; AID 1259415; in the data active = activity change below about -60%; inconclusive = no clear call, values can overlap the other calls; inactive = above about -39%
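Screen run at 2 compound doses on HFFs infected with reporter HCMV, MOI 1 PFU/cell. Luciferase activity from cell lysates at 72 h post infection gave inhibition relative to buffer-only and Salinomycin wells.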
Cycloheximide cs = counter-screen for Shiga toxin inhibitors: cycloheximide protein synthesis inhibition. cell reporter, cycloheximide protein synthesis inhibition counterscreen. max response, %. hit rate 12% among 300,000; in the data active = max response mostly above about 13%, no sharp cut-off; inactive = mostly below about 14%; also: read at 38.3 µM for the half of the compounds with a filed dose
Shiga inhibitor = inhibitors of Shiga toxin in Vero cells | hit rate 9.2% among 290,000 | AID 2315 | inhibition, % at 38.7 µM | Vero cells, Shiga toxin protein synthesis inhibition reporter; in the data active = inhibition mostly above about 28%, no sharp cut-off; inactive = mostly below about 43%
Pf growth 48h = P. falciparum growth inhibition at 48 hours (one generation); P. falciparum luciferase growth in erythrocytes, 48 h; Potency, µM (top dose mostly 28.7 µM), most hits filed as inhibitors; hit rate 5.9% among 310,000; AID 504832
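Firefly luciferase activity from engineered P. falciparum reports growth; inhibitors lower the luminescent signal. Cultures contained 2% hematocrit erythrocytes at 0.1% final parasitemia.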
HCV inh = HCV inhibition. Huh7.5.1 HCVcc-Cre infection, luciferase reporter, 44 h. hit rate 3.4% among 340,000. AID 651820. Potency, µM (doses to about 41.8 µM), usual class: inhibitors
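Reporter virus HCVcc-Cre (~0.5 moi) infects cells exposed to compound; seeding density 1,000 cells/well with 4 h settling beforehand. Luminescence, 15 sec read, taken 44 h post-infection following a 15 min RT substrate incubation.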
A number is an active result; . = inactive; ? = inconclusive; / = no result given; [ ] = remark or other dose. The list is not random: actives were taken first. Their share in the collection is about 21%. Unless noted, calls follow the shape of the dose curve; as a rule, active = well fitted inhibition curve with a large enough effect; inconclusive = small, poorly fitted or top-dose-only effect, or another doubt; inactive = no such curve, though single readings can be large or run the other way.

SMILES | Pf growth 96h | HCMV antiviral | Cycloheximide cs | Shiga inhibitor | Pf growth 48h | HCV inh
CCOc1ccc(NC(=O)NC(C)c2c(-n3cccc3)sc3c2CCN(CC)C3)cc1 (stereo not given) | / | -79 | / | / | / | /
Cc1ccc(S(=O)(=O)N2[C@@H](Cc3ccccc3)CO[C@H]2CC(=O)c2ccccc2)cc1 | / | -69 | / | / | / | /
COc1ccc2c(C)c(CC(=O)NCCc3ccccc3)c(=O)oc2c1OC | / | . | / | / | / | /
Cc1cccc(NC(=O)C(=O)NCCc2csc(-c3ccc(C(F)(F)F)cc3)n2)c1C | / | . | / | / | / | /
O=[N+]([O-])c1nn(-c2ccc3c(c2)OCCO3)n(O)c1=NCc1ccc(F)cc1Cl | . | . | 49.6 | 131.0 | . | .
Cc1cccc(N2CCN(C(=O)c3cc4ccc5cccnc5c4[nH]3)CC2C)c1 (stereo not given) | / | -107.8 | / | / | / | /
Cc1ccc(CNC(=O)c2nn(C)c3c2CSc2ccc(C)cc2-3)cc1 | / | . | / | / | / | /
COc1cccc(-n2cc(C(=O)NCCc3ccc(C)cc3)c3ccccc3c2=O)c1 | / | -61 | / | / | / | /
CC1CC(=O)Nc2ccccc2N1C(=O)COc1cc(Cl)ccc1Cl (stereo not given) | . | . | / | / | . | .
O=C1N/C(=C/c2ccc(N3CCOCC3)o2)C(=O)N1c1cccc(Cl)c1 | . | -100.4 | 22.1 | . | . | ?
CC(C(=O)Nc1ccccc1)N(C)Cc1cccs1 (stereo not given) | . | . | . | . | . | .
CCNC(=S)N(Cc1cc2cc(C)cc(C)c2[nH]c1=O)C1CCCC1 | 6.57µM | . | . | . | ? | .
Cc1ccccc1C(=O)c1cccn1CC(=O)NCc1ccccc1Cl | ? | . | 22 | 50 | . | .
Cc1ccc2nc(SC(C)C(=O)N3CCCCC3)[nH]c2c1 (stereo not given) | . | . | 35 | . | . | .
COc1ccc2c3c1O[C@H]1[C@@H](O)C=C[C@H]4C(C2)NCCC341 (stereo not given in full) | 0.169µM | / | / | / | . | /
COc1ccccc1CNC(=O)c1cc(-c2ccccc2C)nn1CC1CC(c2cccnc2)=NO1 (stereo not given) | 4.7µM | ? | / | / | ? | ?
COc1ccc(N2CCN(C(=O)C(=O)c3cc(OC)c(OC)c(OC)c3)CC2)cc1 | / | . | / | / | / | /
CCOc1ccc(N=c2cc(-c3ccc(OC)cc3)oc3ccccc23)cc1 | ? | . | . | . | ? | ?
COc1ccc(-c2cn3nc(N4CCC(C(=O)Nc5cccc(Cl)c5)CC4)sc3n2)cc1 | / | . | / | / | / | /
CC(=O)N1c2ccccc2-c2nc3ccccc3n2C1C (stereo not given) | . | . | . | . | . | .
N#Cc1c(-c2ccc(Br)cc2)cc(-c2cccnc2)nc1N | . | . | . | . | . | .
Cn1cnc2cc(OC(=O)c3ccccc3)ccc21 | . | . | 48 | 108 | . | .
Cc1csc(NC(=O)CSc2nc3sc(C)c(C)c3c(=O)[nH]2)n1 | . | . | . | . | . | .
CC(CN1CCN(C)CC1)OC(=O)c1cccc(Cl)c1 (stereo not given) | . | . | 17 | 52 | . | .
Cc1ccc(C(=O)N/N=C\c2cc3c(cc2Br)OCO3)s1 | ? | . | . | . | ? | .
SMILES | Pf growth 96h | HCMV antiviral | Cycloheximide cs | Shiga inhibitor | Pf growth 48h | HCV inh
CCOC(=O)C1(Cc2ccc(OC)cc2)CCN(C(=O)Cn2cnnn2)CC1 | 1.85µM | . | . | . | . | .
COc1ccc(C)cc1NC(=O)c1ccc2c(c1)OCO2 | . | . | 48.2 | 96.5 | . | ?
O=C(O)CCCCCNC(=O)C(=O)C1C(=O)Nc2ccccc21 (stereo not given) | . | . | . | . | . | .
O=C(NCc1ccco1)C(c1ccccc1F)N(CC1CCCO1)C(=O)Cn1nnc2ccccc21 (stereo not given) | . | . | . | . | . | .
CCc1noc(C)c1C(=O)N1CCCC(C(=O)c2cc(F)ccc2OC)C1 (stereo not given) | 12µM | . | . | . | . | .
COc1cc(CNc2ccc(N3CCN(C(C)=O)CC3)cc2)ccc1OCc1ccc(F)cc1 | ? | -73 | 25 | 75 | . | .
CCOc1ccc(N(CC(=O)Nc2c(C)n(C)n(-c3ccccc3)c2=O)S(=O)(=O)c2ccc(F)cc2)cc1 | ? | -66 | . | . | . | /
CCCN1C(=O)/C(=C/c2ccc(C)o2)NC1=S | ? | / | . | . | . | /
